# Results as given in ChEMBL document CHEMBL1157539, “Thousands of chemical starting points for antimalarial lead identification” (Nature, 2010).
# Key:
# Type in all cases: functional
# Plasmodium falciparum [1] = test: GSK_TCMDC: Inhibition of Plasmodium falciparum 3D7 in whole red blood cells, using parasite LDH activity as an index of growth. Test compounds present at 2uM
# Plasmodium falciparum [2] = test: GSK_TCMDC: Inhibition of Plasmodium falciparum Dd2 in whole red blood cells, using parasite LDH activity as an index of growth. Test compounds present at 2uM
# HepG2 = test: GSK_TCMDC: Percent inhibition of human HepG2 cell line. Test compounds present at 10uM.
Structure (SMILES),Inhibition (Plasmodium falciparum [1]),Inhibition (Plasmodium falciparum [2]),Inhibition (HepG2)
CCCC[C@@H](C(=O)NCCc1ccc(Cl)cc1)N1C(=O)CCC1C(=O)Nc1ccc(Cl)c(Cl)c1 (stereo partly specified),95%,2%,4%
O=C(Nc1cccc(-c2ccc(-c3nc4ccccc4[nH]3)cc2)c1)c1ccncc1,100%,58%,30%
Cl.O=C(Nc1ccnc2ccccc12)NC1CCN(Cc2ccccc2)CC1,96%,43%,18%
CN1CCN(CCNc2c3ccccc3nc3ccc4ccccc4c23)CC1.Cl,99%,99%,22%
OC(CN1CCN(Cc2ccccc2)CC1)Cn1c(-c2ccccc2)c(-c2ccccc2)c2ccccc21 (stereo unspecified),98%,97%,0%
CN1CCN(CCCN(Cc2csc(-c3ccc(CNCc4ccccc4)cc3)n2)S(=O)(=O)c2ccccc2)CC1.O=C(O)C(F)(F)F,99%,78%,17%
Cc1cccc(CNc2nc(C)cc(N[C@@H](Cc3ccccc3)C(=O)NCCOc3ccccc3)n2)c1.O=C(O)C(F)(F)F,93%,54%,28%
O=C(COc1ccc(F)cc1)NC1CCN(c2ccnc3cc(Cl)ccc23)C1.O=C(O)C(F)(F)F (stereo unspecified),100%,100%,24%
O=C(NCCN1CCC(c2ncc(-c3ccccc3)o2)CC1)c1ccc(NC(=O)c2ccc(Cl)cc2)cc1,100%,80%,32%
O=C(Nc1cc(=O)[nH]c2nc(-c3ccccc3)nn12)C1CCCCC1,86%,89%,0%
CCCCCN1CCCN(Cc2cccc(NC(=O)c3ccc(Cl)c(Cl)c3)c2)CC1.O=C(O)C(F)(F)F,89%,28%,30%
CN(C)Cc1ccc(O)c(-c2ccc(C(C)(C)C)cc2)n1.Cl,86%,25%,0%
O=C(NCCCN1CCCCC1)c1ccc(Nc2nccc(Nc3ccc(Oc4ccccc4)cc3)n2)cc1,100%,61%,30%
COc1ccc2nccc([C@@H](O)CN3CCC(NCc4nc5cc(F)cc(F)c5[nH]4)CC3)c2c1.O=C(O)C(=O)O,99%,64%,19%
O=c1cc(NCCC2CC=CCN2Cc2ccc(Cl)c(Cl)c2)[nH]c2ccccc12 (stereo unspecified),94%,77%,7%
COc1cccc(CC(=O)N2CCC(n3c(C)nc4ccc(F)cc43)CC2)c1,100%,99%,0%
Fc1ccc2[nH]c(-c3cccc(-c4ccc(CNCC5CCCO5)cc4)c3)nc2c1.O=C(O)C(F)(F)F (stereo unspecified),100%,98%,36%
COc1ccc2ncc(F)c(CCN3CC(O)C(CNCc4ccc(F)cc4)C3)c2n1.Cl (stereo unspecified),93%,21%,38%
Cc1cccc2[nH]c(-c3cc(-c4cn[nH]c4)cnc3N)nc12,100%,93%,37%
COc1ccc2nccc(NCC3(O)CCC(NCc4ccc5c(n4)NC(=O)CS5)CC3)c2n1.Cl (stereo unspecified),100%,23%,16%
Cl.c1ccc2c(NCCCCCCCNc3ccnc4ccccc34)ccnc2c1,100%,94%,91%

Structure (SMILES),Inhibition (Plasmodium falciparum [1]),Inhibition (Plasmodium falciparum [2]),Inhibition (HepG2)
CCOC(=O)N1CCN(CCCNc2c3ccccc3nc3ccccc23)CC1.Cl,90%,20%,5%
CNc1cc(-c2ccc3ccnc(N)c3c2)nc(N)n1.O=CO,100%,81%,23%
CN1CCN(c2ccnc3ccc(NC(=O)Nc4ccc5c(c4)CCC5=O)cc23)CC1,100%,67%,8%
CON=C1CCC(Cn2ccnc2)(c2ccc(Cl)cc2Cl)CC1 (stereo unspecified),100%,56%,7%
CCOc1ccc(C(=O)Nc2cc(Br)c3c(c2)CNCC3)cc1Br.Cl,96%,21%,18%
O=C(N[C@H]1CCN(Cc2ccc(OC3CCN(Cc4ccccc4)CC3)c(Br)c2)C1)c1ccc(Cl)c(Cl)c1.O=C(O)C(F)(F)F,100%,30%,55%
C=CCn1cc(C2CCN(CCCCNC(=O)c3sc(-c4ccc(C(F)(F)F)cc4)nc3CO)CC2)c2cc(OC)ccc21,91%,4%,40%
O=C(Nc1ccc(C(F)(F)F)cc1)Nc1cccc([N+](=O)[O-])c1,100%,98%,20%
O=C(c1ccc(O)c(-c2cc(Cl)cc(Cl)c2)c1)N1CCCC1,90%,57%,3%
Cc1ccc2[nH]c(/C=C/c3cccc4cc[nH]c34)nc2c1,100%,92%,9%
Cc1ccc2nc(-c3ccc(/C=C/C(=O)NC4CCN(Cc5ccccc5)CC4)cc3)[nH]c2c1C,100%,92%,22%
CC(C)c1ccc(CN2CCC(NC(=O)c3ccc(-c4cccc(F)c4)s3)CC2)cc1.O=C(O)C(F)(F)F,83%,12%,47%
CCN1CCC(N(Cc2ccc(-c3ccc(C(F)(F)F)cc3)o2)C(=O)Cn2c(CCc3cccc(F)c3F)nc(=O)c3ccccc32)CC1.O=C(O)C(O)C(O)C(=O)O,91%,88%,45%
CC(=O)NC(c1cccs1)c1cc(Cl)c2cccnc2c1O (stereo unspecified),94%,93%,65%
O=C(O)C(F)(F)F.OC1(Cc2ccccc2)CCN(Cc2cccc(-c3c[nH]c4nc(NC5CCCC5)ncc34)c2)CC1,96%,35%,45%
COc1ccc(CCNC(=O)c2ccccc2O)cc1-c1ccc(C(C)(C)C)cc1,95%,96%,25%
CCCN1CCc2c(sc3nc(SCC(=O)Nc4ccc(C)cc4)n(-c4ccc(C)cc4)c(=O)c23)C1,92%,71%,0%
Oc1ccccc1CNC1CCCCC1NCc1ccccc1O (stereo unspecified),96%,66%,53%
COc1cccc(C(=O)OC2=C3CCC(=O)C3(C)CCC2=O)c1 (stereo unspecified),93%,9%,37%
Cl.O=C(Nc1cc(Cl)cc(Cl)c1)Nc1ccnc2ccccc12,96%,65%,15%
Cc1nc(-c2ccc(-c3ccc(NC(=O)c4coc5ccc(N6CC(C)NC(C)C6)cc45)cc3)c(C)c2)no1.Cl (stereo unspecified),100%,88%,1%

Structure (SMILES),Inhibition (Plasmodium falciparum [1]),Inhibition (Plasmodium falciparum [2]),Inhibition (HepG2)
CC(C)Nc1cc(C(=O)N[C@@H](Cc2ccccc2)[C@H](O)CNC(C)(C)c2cccc(C(F)(F)F)c2)cc(N2CCCCS2(=O)=O)c1.O=CO,98%,98%,9%
O=C(/C=C/c1cccc(Cl)c1)NCCCCCN1CCC(c2c[nH]c3ccccc23)CC1,89%,17%,46%
O=C(Nc1ccc(-c2cccc(-c3nc4cc(F)ccc4[nH]3)c2)cc1)c1ccncc1,96%,18%,58%
O=C(/C=C/c1ccc(Cl)c(Cl)c1)NCCCCCN1CCCN(C(=O)Nc2ccc(OC(F)F)cc2)CC1,99%,0%,39%
CC(C)CCNCc1ccc(OCc2cccc(COc3ccc(CNCCC(C)C)cc3I)c2)c(I)c1.Cl,91%,49%,99%
O=C(O)C(F)(F)F.c1ccc2[nH]c(-c3ccc(-c4ccc(CN5CCN(c6ccncc6)CC5)cc4)cc3)nc2c1,100%,100%,48%
Cc1noc(C)c1-c1ccc2c(Nc3ccc(C(F)(F)F)cc3)c(C(N)=O)cnc2c1.Cl,100%,95%,1%
C[C@H]1CN(Cc2cccc(-c3cc(CNC(=O)c4cccc(C(=O)c5ccc(Cl)c(Cl)c5)c4)ccc3F)c2)CCN1,85%,42%,40%
O=C(Cc1ccc(Nc2nccc(Nc3cccc4[nH]ncc34)n2)cc1)Nc1ccc(C(F)(F)F)cc1,100%,69%,12%
COc1cc(NC(=O)c2ccc(-c3ccc(C(C)=O)cc3)s2)ccc1OCCN1CCCC1,100%,63%,31%
Br.CC1(C)NC(N)=NC(=N)N1OCCc1cccc2ccccc12,95%,97%,57%
CC(C)Cc1nc2nc(N)nc(N)c2cc1C(C)C,96%,3%,67%
COc1cc(CNCCC(C)C)ccc1OCc1cccc(COc2ccc(CNCCC(C)C)cc2OC)c1.Cl,99%,20%,97%
CC(=O)Oc1c(C2CCN(CCCCNC(=O)c3ccc(NC(=O)c4ccc(Cl)cc4)cc3)CC2)ccc2ccccc12,100%,92%,24%
COc1ccc2nc3cc(Cl)ccc3c(NCCCCN3CCNCC3)c2c1.Cl,100%,75%,29%
CCOc1ccccc1CCNC(C)Cc1ccc(C(=O)Nc2ccc(CC(C)NCCc3cccc(Cl)c3)cc2)cc1 (stereo unspecified),97%,59%,100%
O=C(N/C(=C/c1cccc([N+](=O)[O-])c1)c1nc2ccccc2[nH]1)c1cccc(Br)c1,85%,88%,0%
CN(C)CCOc1ccc(-n2c(-c3nonc3N)nc3cncc(-c4ccc(F)cc4)c32)cc1,97%,7%,10%
c1ccc2c(CNc3ccnc(NCc4cccc5ccccc45)n3)cccc2c1,99%,71%,51%
CCSc1ccc(C)cc1CON1C(N)=NC(N)=NC1(C)C.Cl,94%,96%,66%
